PriA SSB inh: blocks PriA binding to SSB C-terminal tail. AlphaScreen SSBct-PriA binding, biotinylated peptide. 0.6% of 430,000 active. inhibition, % at 33 µM. AID 1272365; in the data active = inhibition mostly above about 37%, no sharp cut-off; inactive = mostly below about 20%;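 also: plate controls were negative control peptide for no effect and reference peptide for full effect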
Sa RN4220 lethal: S. aureus RN4220 growth inhibition; OD600, 16 h; inhibition, % (test concentration not listed); 0.33% of 330,000 active; in the data active = inhibition above about 85%;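 also: plate controls were untreated cells for no effect and reference antibiotic for full effect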
Sa ugtP lethal: compounds lethal to S. aureus RN4220 ugtP deletion mutant; OD600 growth, 16 h; growth inhibition, % (no concentration beside the values); 0.54% of 330,000 active; in the data active = growth inhibition above about 68%;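 also: plate controls were untreated wells for no effect and antibiotic for full effect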
Numbers without * were called inactive; · = not tested or not shown; ! = not active in a repeat. Rows were chosen to be rich in hits. Some 1% of all compounds tested hit in one or more screens of this group.

SMILES | PriA SSB inh | Sa RN4220 lethal | Sa ugtP lethal
O=C(c1ccc(N2CCOCC2)nn1)N1CCN(c2ccccn2)CC1 | 12.0 | · | ·
Cc1ccc(Oc2ccc(NC(=O)CSc3n[nH]c(N)n3)cc2)cc1 | -2.1 | 0.7 | 91.5*
CN1CCN(c2ccc(S(C)(=O)=O)cc2[N+](=O)[O-])CC1 | -11.4 | 1.6 | 1.4
Cc1cc(C)n(-c2ccc(CCC(=O)NCCC3=CCCCC3)cc2)n1 | -11.0 | · | ·
Cn1nccc1C(=O)Nc1nc(-c2ccccn2)cs1 | 97.0* | · | ·
O=C1c2ccccc2C(O)N1c1ccc(Cl)cc1 (stereo not drawn) | 0.5 | -6.0 | -7.4
CO[C@@]1(NC(=O)C2SC(=C(C(N)=O)C(=O)O)S2)C(=O)N2C(C(=O)O)=C(CSc3nnnn3C)CSC21 (stereo partly drawn) | · | 100.4* | 100.3*
COc1ccc(S(=O)(=O)C2CN(S(=O)(=O)CCc3ccccc3)C2)cc1 | -4.0 | · | ·
O=C(COC(=O)c1ccccc1C(F)(F)F)NC(=O)NCc1ccco1 | -5.7 | 5.9 | 6.5
COc1ccc(C(=O)NC(=S)Nc2ccc(CN3CCOCC3)cc2)cc1Cl | 24.8 | 7.7 | 86.3*
O=C(NCCn1ccnc1C1CC1)c1ccccc1S(=O)(=O)C(F)F | -1.0 | · | ·
COc1ccc(-c2nc3ccccn3c2NCc2ccc3c(c2)OCO3)cc1 | 36.7 | 5.0 | 1.8
O=C(Nc1ccc(Cl)c(C(F)(F)F)c1)c1ccc(-c2nc3ccccc3s2)s1 | -15.0 | · | ·
COc1ccc(N=Nc2ccc(N)nc2N)cc1 | 10.6 | · | ·
O=[N+]([O-])c1ccc(N2CCCC2)cc1N1CCCC1 | 46.5* | 6.8 | 7.2
COc1ccc(-n2nnc(C(=O)OCc3nc(-c4cccc(OC)c4OC)oc3C)c2C)cc1Cl | -16.0 | · | ·
Cc1cc(C)c(C)c(-c2nnc(NC(=O)c3cccc(Cl)c3)s2)c1C | 0.0 | · | ·
COc1ccc(N=Nc2cc(OC)c(N)cc2OC)cc1 | 61.9* | -0.8 | -0.4
CCN(CC)CCN(C(=O)c1ccc2c(c1)CCCC2)c1nc2ccc(OC)cc2s1 | 46.0*! | -5.4 | 1.1
O=[N+]([O-])c1ccc(N2CCNCC2)cc1N1CCCC1 | 62.3* | · | ·
CCCOc1c(OC)cccc1C1CC(=O)Nc2cc(OC)c(OC)c(OC)c21 (stereo not drawn) | -1.0 | 0.1 | -0.4
O=C(/C=C/c1ccccc1)N1CCN(c2ccc(-n3cccn3)nn2)CC1 | -6.0 | · | ·
O=C1N=c2ccccc2=C1c1c(O)n(-c2cccc(F)c2)[nH]c1=O | -0.3 | 5.2 | 4.0
COc1cc(NC(=S)NCCc2c[nH]c3ccccc23)c(OC)cc1Cl | 9.5 | -1.9 | -12.3
O=C(CSc1n[nH]c(-c2ccccn2)n1)Nc1ccc(F)cc1 | 81.6* | 0.7 | -10.4
SMILES | PriA SSB inh | Sa RN4220 lethal | Sa ugtP lethal
CCCN1CCN(CCCNC(=O)c2ccc3nc(N4CCCCC4)sc3c2)CC1 | 99.9* | 2.0 | 4.6
COc1ccc(C)c2sc(N(CCN3CCOCC3)C(=O)c3ccc(C)c(C)c3)nc12 | 31.0 | · | ·
S=C(Nc1ccccc1)N1CCN(C(=S)c2cccc(Br)c2)CC1 | -9.0 | · | ·
Cc1c(N)cccc1N1CCCNC1=O | 11.0 | · | ·
N#CC(C#N)=C1C=CC=CN1/C(=C\c1ccco1)C(=O)c1ccc(Br)cc1 | -10.4 | 98.7* | 98.4*
CCCCN(CCCC)C(=S)NN=Cc1c(C)[nH]n(-c2ccccc2)c1=O | -6.1 | 4.0 | -13.2
O=C(CN1CSCC1=O)Nc1nc(-c2ccccn2)cs1 | 56.5 | · | ·
Cc1nc2c(=O)n(Cc3ccc(Cl)cc3Cl)nc(-c3ccco3)c2s1 | -2.0 | · | ·
Cc1ccc(-n2ncc3c(=O)[nH]c(-n4nc(C)cc4NC(=O)COc4ccccc4C)nc32)cc1 | 3.0 | · | ·
CCOC(=O)c1cccc(NC(=O)Cn2c(C)cc(C)c(-c3nc(-c4ccc(C)cc4)no3)c2=O)c1 | -28.0 | · | ·
Cc1cc(CN(C)C)c(O)c(C2(C)CCCCC2)c1 | -11.4 | 7.1 | 8.0
CSCC(C)(O)CNC(=O)c1cccc(C(F)(F)F)c1 (stereo not drawn) | -3.0 | · | ·
O=C(Nc1nc(-c2ccncc2)cs1)c1cccc(S(=O)(=O)N2CCOCC2)c1 | 33.5 | · | ·
Cc1cc(F)ccc1NC(=O)c1nnn(Cc2ccccc2Cl)c1N | 0.0 | · | ·
N#CC(C#N)=C1C=CC=CN1/C(=C\c1ccco1)C(=O)c1ccccc1 | -0.8 | 36.6 | 74.0
O=S(=O)(NCCn1ccnc1-c1ncccn1)c1ccc(OC(F)(F)F)cc1 | 1.0 | · | ·
CCC(C)(C)c1ccc(OCCCC[n+]2ccccc2)c(C(C)(C)CC)c1 | · | 100.5* | 99.9*
Clc1ccc(CN=C2Nc3ccccc3CS2)cc1 | -53.7 | 18.5 | 51.6
COc1ccccc1-c1sc2cc3c(cc2c1-c1ccc(OCCN2CCCCC2)cc1)OCO3 | 13.8 | 0.5 | 12.2
COC(=O)c1ccc(C(=O)NC[C@](C)(O)C2CC2)cc1 | -11.0 | · | ·
Cc1ccc(-n2ccnc2N2CCN(C(=O)c3c(F)cccc3Cl)CC2)cc1 | 62.0* | · | ·
COc1ccc(N=NC2C(=O)N(c3ccccc3)N=C2C)cc1 (stereo not drawn) | 43.3* | -0.8 | 10.4
CN1CCN(CC(=O)NN=Cc2ccc(F)c(F)c2)CC1 | -17.1 | · | ·
CCCC(=O)Nc1ccc(S(=O)(=O)N2CCCC2)cc1 | -13.7 | 0.2 | -1.2
O=C(O)c1ccc(CN2C(=O)c3cccc4c([N+](=O)[O-])ccc(c34)C2=O)cc1 | 3.2 | 45.9 | 97.1*
SMILES | PriA SSB inh | Sa RN4220 lethal | Sa ugtP lethal
O=C(NN=Cc1ccc([N+](=O)[O-])s1)c1cncc(Br)c1 | 2.3 | 25.0 | 99.1*
Cc1noc(C)c1S(=O)(=O)NCC1CCN(C(=O)c2ccoc2)CC1 | -11.0 | · | ·
O=C(Nc1ccc(OC(F)F)cc1)Nc1cccc(C(F)(F)F)c1 | -16.0 | 81.8 | 90.1*
CCCSC(=S)c1c(C)[nH]n(-c2ccccc2)c1=O | 4.7 | 90.8* | 89.8*
CN1C=CC=C/C1=C(/C#N)c1nc(-c2ccc(Cl)cc2)cs1 | 134.0* | · | ·
COc1ccc(Nc2nc(NC(C)(C)C)nc(N3CCCC3)n2)c(OC)c1 | 44.5* | 1.4 | 47.5
Cc1cc(CN2CCOCC2)c(O)c(C2(C)CCCCC2)c1 | -13.7 | 7.0 | 98.8*
COc1c(N2CCN(C(=S)Nc3ccc(F)cc3)C(C)C2)c(F)cc2c(=O)c(C(=O)O)cn(C3CC3)c12 (stereo not drawn) | -11.9 | 100.1* | 99.0*
Cc1cc(NN=Cc2ccccc2)nc(-c2ccccc2O)n1 | 13.5 | 67.4 | 52.7
CC(C)(C)c1nc2sc3c(c2c(=O)o1)CCCC3 | -7.0 | 5.6 | 12.7
CSc1ccc(CNC(=O)[C@H]2CCCN(c3nc4c(-c5ccccc5)csc4c(=O)[nH]3)C2)cc1 | -13.0 | · | ·
CS(=O)(=O)N1CC(C(=O)NCCCN2CCCC2=O)C1 | -2.0 | · | ·
CC(=O)NCC#CCOc1ccc2c(c1)OCO2 | 27.0 | · | ·
COC1C(OC(N)=O)C(O)C(Oc2ccc3c(O)c(NC(=O)c4ccc(O)c(CC=C(C)C)c4)c(=O)oc3c2C)OC1(C)C (stereo not drawn) | · | 99.7* | 98.8*
Nc1ccccc1Sc1ccccc1[N+](=O)[O-] | 28.9 | -0.6 | -9.0
CCOC(=O)c1oc2ccc(CNCCO)c(Cl)c2c1C | -5.0 | 4.3 | 17.4
CN1CCN(S(=O)(=O)c2ccc(NC(=S)NC(=O)c3ccc(Cl)cc3)cc2)CC1 | -0.9 | 4.3 | 90.5*
NC(=O)CSc1cccc2cccnc12 | 64.5* | · | ·
O=C(Nc1nc(-c2ccccn2)cs1)c1ccc(N2CCOCC2)c([N+](=O)[O-])c1 | 91.5* | · | ·
CC(C)c1cc(C(=O)OCC(=O)NC(=O)NCc2ccco2)c(O)c(C(C)C)c1 | -5.2 | -7.4 | 93.6*
O=C(O)c1cc2ccccc2o1 | -14.0 | · | ·
CCCCCCC(=O)O | -14.8 | 2.9 | 6.3
Oc1ccc(CSc2ccccc2)c2cccnc12 | 88.4* | · | ·
Cc1ccc(CS(=O)Cc2ccc(C(=O)N3CCN(c4ccccc4)CC3)o2)cc1 (stereo not drawn) | -2.0 | -2.9 | 33.2

Source: PubChem BioAssay (several laboratories)
